# Experimental data reported in PubChem BioAssay (EPA / NIEHS).
# Results filed as inconclusive are left out. Activity calls are given as the source filed them. How the source made its calls, unless noted: active means hit-call score of the fitted dose curve at least 0.9, where 1 is the maximum; inconclusive means response in the unintended direction; inactive means score below 0.9.
# Assays:
# [1] = TOX21_p53_BLA_p4_viability: Viability Assessment in the Tox21 HCT-116 p53 Agonism Beta-lactamase Assay, Phase 4 (AID 2283597);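 further: hits lower the luminescence signal meaning cytotoxicity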
# Outline: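 Compound exposure of HCT116 cells lasts 16 h at 37C, 5% CO2, with DMSO stocks diluted 217-fold. Cellular ATP is then quantified by CellTiter-Glo luminescence after 30 min at room temperature.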
# [2] = TOX21_p53_BLA_p5_viability: Viability Assessment in the Tox21 HCT-116 p53 Agonism Beta-lactamase Assay, Phase 5 (AID 2283600)
# Outline: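 Counter-readout for cytotoxicity: ATP-dependent luminescence from CellTiter-Glo, read in the beta-lactamase wells after 30 min at RT, following a 16 h compound exposure at 37C.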
# [3] = target: Cellular tumor antigen p53 (Homo sapiens) (UniProt P04637); test: TOX21_p53_BLA_p4_ratio: Tox21 HCT-116 p53 Agonism Beta-lactamase Assay, Ratio, Phase 4 (AID 2283601)
# Outline: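 HCT-116 p53 beta-lactamase reporter cells (4000/well) preincubated 5 h, then compound (217-fold dilution of DMSO stock) for 16 h at 37C. CCF4-AM substrate added 2 h at room temperature; 460/530 nm emission ratio fitted upward versus DMSO.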
# [4] = target: Cellular tumor antigen p53 (Homo sapiens) (UniProt P04637); test: TOX21_p53_BLA_p5_ratio: Tox21 HCT-116 p53 Agonism Beta-lactamase Assay, Ratio, Phase 5 (AID 2283599)
# Outline: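 HCT-116 p53-bla cells (4000/well) plated 5 h, dosed with compound (217-fold DMSO dilution) for 16 h at 37 C; CCF4-AM substrate 2 h at room temperature. Activity is the 460/530 nm emission ratio (405 nm excitation), fitted in gain-of-signal direction versus DMSO.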
# [5] = target: Cellular tumor antigen p53 (Homo sapiens) (UniProt P04637); test: TOX21_p53_BLA_p3_ratio: Tox21 HCT-116 p53 Agonism Beta-lactamase Assay, Ratio, Phase 3 (AID 2283596)
# Outline: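 HCT116 p53-bla cells (4000/well) given compound in DMSO (217-fold dilution) after 5 h, incubated 16 h at 37C. CCF4-AM substrate 2 h at room temperature; 460/530 nm emission ratio, gain fitted against DMSO.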
# [6] = target: Thyroid hormone receptor alpha (Rattus norvegicus) + Thyroid hormone receptor beta (Rattus norvegicus) (UniProt P18113+P63059); test: TOX21_TR_LUC_GH3_Antagonist_Followup: Tox21 GH3 Thyroid Hormone Receptor Antagonism Luciferase Follow-Up Assay (AID 2283942)
# Outline: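 Antagonist mode: GH3 cells seeded 1,500/well, compounds at 15 concentrations (92 uM to 5nM final) plus T3 at 1.0 nM final, 24 h at 37C. Luciferase read with ONE-Glo after 30 min at room temperature.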
# THRB (gene 7068) = THRB (gene 7068) (UniProt P10828); test: TOX21_TRB_BLA_Antagonist_Followup_ratio: Tox21 Thyroid Hormone Receptor beta Antagonism Beta-lactamase (BLA) Follow-Up Assay, Ratio (AID 2283958)
# Outline: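 In this antagonist-mode follow-up, a stably integrated GAL4-TRβ LBD fusion drives a UAS-beta-lactamase reporter in HEK293T cells. Loss of ratio signal relative to DMSO after 18 h treatment indicates activity; parallel CellTiter-Glo flags cytotoxicity.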
# [7] = TOX21_TRB_BLA_Antagonist_Followup_viability: Viability Assessment in the Tox21 Thyroid Hormone Receptor beta Antagonism Beta-lactamase (BLA) Follow-Up Assay (AID 2283961)
# Outline: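 Cytotoxicity is measured in parallel with the antagonist-mode TRβ beta-lactamase screen, using ATP-coupled luciferase luminescence. Engineered HEK293T cells are treated for 18 h with 11-point compound series in triplicate.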
# [8] = TOX21_TR_RXR_BLA_Antagonist_Followup_viability: Viability Assessment in the Tox21 Thyroid Hormone Receptor beta Retinoid X Receptor alpha (RXRa) Antagonism Beta-lactamase (BLA) Follow-Up Assay (AID 2283979)
# Outline: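 RXRa-bla HEK293T cells (2,500/well, phenol red-free DMEM, 2% charcoal-stripped FBS) were attached 5 h, then exposed to compounds at 11 concentrations in triplicate for 16 h at 37C. Viability measured by CellTiter-Glo ATP luminescence, bidirectional fitting versus DMSO.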
# [9] = CCTE_Harrill_HTTr_Viability_MCF7: CCTE's 6-hour Cell Viability Assessment for the High-Throughput Transcriptomics (HTTr) Platform, in MCF-7 cells cultured in DMEM + 10% fetal bovine serum, Harrill Lab (AID 2284010; active means hit-call score of the fitted dose curve at least 0.9, where 1 is the maximum; inactive means score below 0.9)
# Outline: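 Viability measured through PI dye exclusion by high-content imaging at 6 h post-dosing.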
# [10] = CCTE_Harrill_HTTr_Apoptosis_MCF7: CCTE's 6-hour Apoptosis Assessment for the High-Throughput Transcriptomics (HTTr) Platform, in MCF-7 cells cultured in DMEM + 10% fetal bovine serum, Harrill Lab (AID 2284011; active means hit-call score of the fitted dose curve at least 0.9, where 1 is the maximum; inactive means score below 0.9)
# Outline: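 Cells are dosed with test chemicals at eight concentrations and imaged 6 hours later for caspase-3/7 activity using a green fluorogenic detection reagent. Activity is fitted in both directions against DMSO controls.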
# [11] = CCTE_Harrill_HTTr_CellCount_MCF7: CCTE's Cell Proliferation Assessment for the High-Throughput Transcriptomics (HTTr) Platform, Harrill Lab (AID 2284012);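 further: count of Hoechst-stained nuclei per well by high-content imaging in MCF-7 cells; cells exposed to compound for six hours; intended direction is loss of nuclei count meaning fewer cells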
# Outline: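 Nuclei counting (Hoechst, high content imaging) in MCF-7 after a 6 h treatment at eight concentrations. Activity fitted bidirectionally, DMSO as negative control.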
# [12] = system: Thyroperoxidase (TPO), gene 54314; test: CCTE_Simmons_AUR_rTPO: CCTE's Amplex UltraRed Assay for Thyroperoxidase (TPO) Inhibition, Simmons Lab (AID 2283662);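 on AC50: potency for loss of signal meaning inhibition of peroxidase activity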
# Outline: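 Rat thyroid microsomes (5 ug protein) were incubated with test compound (8 concentrations, 5 nM–87.5 uM final, 0.5% DMSO), 25 uM Amplex UltraRed and 300 uM H2O2 in 200 mM phosphate buffer for 30 min at 37C in the dark; fluorescence read at 544/590 nm.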
# [13] = target: Luciferin 4-monooxygenase (Photinus pyralis) (UniProt P08659); test: CCTE_Simmons_QuantiLum_inhib_2: CCTE's Firefly Luciferase Inhibition Assay, Simmons Lab (AID 2283767)
# Outline: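 Counter-screen for nonspecific enzyme inhibition: purified firefly luciferase incubated 30 min at 37C with chemicals up to 87.5 uM final, then luminescence measured after luciferin/dATP injection; activity fitted against DMSO baseline.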
# [14] = CCTE_Simmons_CellTiterGLO_HEK293T: Viability Assessment in CCTE's Assays for Thyroperoxidase (TPO) Inhibition, Simmons Lab (AID 2283665);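 on AC50: cells exposed to compound for 24 h before readout; actives reduce ATP signal below DMSO vehicle meaning cytotoxicity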
# Outline: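 Cytotoxicity counter-screen: human HEK293T cells in low-serum (1% FBS) medium receive test chemical, 5 nM to 87.5 uM final, for 24 h; ATP is quantified by luciferase luminescence.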
# Sequence of Luciferin 4-monooxygenase (Photinus pyralis) (P08659 whole entry, looked up): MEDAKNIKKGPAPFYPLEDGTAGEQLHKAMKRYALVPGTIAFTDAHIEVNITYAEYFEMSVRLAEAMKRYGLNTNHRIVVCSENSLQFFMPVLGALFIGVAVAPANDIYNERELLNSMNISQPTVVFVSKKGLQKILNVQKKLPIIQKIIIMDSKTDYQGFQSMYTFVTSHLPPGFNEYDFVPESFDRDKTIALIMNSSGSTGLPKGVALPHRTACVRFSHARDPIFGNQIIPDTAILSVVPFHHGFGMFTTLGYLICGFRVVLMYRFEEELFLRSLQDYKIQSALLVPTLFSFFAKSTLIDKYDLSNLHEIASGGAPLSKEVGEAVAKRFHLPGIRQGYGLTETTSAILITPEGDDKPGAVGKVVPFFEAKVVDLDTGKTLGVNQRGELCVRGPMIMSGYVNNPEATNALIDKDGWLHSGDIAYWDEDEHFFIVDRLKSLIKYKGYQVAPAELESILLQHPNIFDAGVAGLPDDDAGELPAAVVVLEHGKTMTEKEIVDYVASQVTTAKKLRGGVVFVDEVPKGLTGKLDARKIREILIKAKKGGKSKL
# Sequence of Cellular tumor antigen p53 (Homo sapiens) (P04637 whole entry, looked up): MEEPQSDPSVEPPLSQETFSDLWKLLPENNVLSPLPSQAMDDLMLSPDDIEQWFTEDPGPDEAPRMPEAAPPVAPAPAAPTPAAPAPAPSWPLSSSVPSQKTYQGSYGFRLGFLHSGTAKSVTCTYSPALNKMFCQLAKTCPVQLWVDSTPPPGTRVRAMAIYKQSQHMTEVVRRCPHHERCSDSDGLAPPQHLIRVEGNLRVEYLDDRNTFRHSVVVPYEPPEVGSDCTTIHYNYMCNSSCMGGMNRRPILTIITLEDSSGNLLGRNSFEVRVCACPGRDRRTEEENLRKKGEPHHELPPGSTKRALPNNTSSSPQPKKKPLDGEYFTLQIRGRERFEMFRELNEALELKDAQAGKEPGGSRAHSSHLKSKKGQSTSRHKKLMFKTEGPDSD
# Sequence of THRB (gene 7068) (P10828 whole entry, looked up, the tested form may be a part): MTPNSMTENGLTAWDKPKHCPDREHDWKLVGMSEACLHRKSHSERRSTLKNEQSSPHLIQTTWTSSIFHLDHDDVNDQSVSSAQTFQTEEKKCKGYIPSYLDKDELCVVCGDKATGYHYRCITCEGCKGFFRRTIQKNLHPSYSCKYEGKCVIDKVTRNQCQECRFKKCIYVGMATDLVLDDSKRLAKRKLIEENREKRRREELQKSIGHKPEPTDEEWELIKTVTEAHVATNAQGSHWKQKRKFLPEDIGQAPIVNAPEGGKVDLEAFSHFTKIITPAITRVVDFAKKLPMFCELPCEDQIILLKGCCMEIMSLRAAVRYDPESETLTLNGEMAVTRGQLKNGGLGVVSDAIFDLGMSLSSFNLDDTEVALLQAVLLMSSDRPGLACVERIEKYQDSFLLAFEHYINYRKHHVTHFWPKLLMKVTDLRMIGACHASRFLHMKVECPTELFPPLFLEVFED
smiles,measurement,setting,value
C=CCC=CC,outcome,[1],inactive
same,outcome,[2],inactive
same,outcome,[3],inactive
CCc1ccc(C(=O)C(C)CN2CCCCC2)cc1 (stereo unspecified),outcome,[1],inactive
same,outcome,[4],inactive
same,outcome,[2],inactive
same,outcome,[3],inactive
COC(=O)N[C@H](C(=O)N[C@@H](Cc1ccccc1)[C@@H](O)CN(Cc1ccc(-c2ccccn2)cc1)NC(=O)[C@@H](NC(=O)OC)C(C)(C)C)C(C)(C)C,outcome,[1],inactive
same,outcome,[4],inactive
same,outcome,[3],inactive
C[N+]1(C)CCN(CC(O)(c2ccccc2)C2CCCCC2)CC1 (stereo unspecified),outcome,[1],inactive
same,outcome,[2],inactive
CCCCCCCCCCCc1ccccc1,outcome,[1],inactive
same,outcome,[3],inactive
CCC(=O)CC,outcome,[1],inactive
same,outcome,[2],inactive
O=C(O)c1cc(O)c2c(c1)[O][Bi][O]2,outcome,[1],inactive
CCC(C)(Oc1ccc(C2(c3ccc(OC(C)(CC)C(=O)O)cc3)CCCCC2)cc1)C(=O)O (stereo unspecified),outcome,[1],inactive
same,outcome,[4],inactive
Cc1ccccc1C(=O)O,outcome,[1],inactive
Cc1ccc(C=O)cc1C,outcome,[1],inactive
same,outcome,[4],inactive
same,outcome,[2],inactive
CC(C(=O)O)c1ccc(CC2CCCC2=O)cc1 (stereo unspecified),outcome,[1],inactive
same,outcome,[4],inactive
same,outcome,[2],inactive
same,outcome,[3],inactive
Nc1nc(N)c(-c2ccccc2)s1,outcome,[1],inactive
same,outcome,[4],inactive
same,outcome,[2],inactive
O=C(NNCS(=O)(=O)O)c1ccncc1,outcome,[1],inactive
same,outcome,[4],inactive
same,outcome,[3],inactive
CS(=O)(=O)NC(=O)CCC/C=C\C[C@H]1C(=O)C[C@@H](O)[C@@H]1/C=C/[C@H](O)COc1ccccc1,outcome,[1],inactive
same,outcome,[4],inactive
C[C@H]1c2cccc(O)c2C(O)=C2C(=O)[C@]3(O)C(O)=C(C(N)=O)C(=O)[C@@H](N(C)C)[C@@H]3[C@@H](O)[C@@H]21,outcome,[1],inactive
same,outcome,[3],inactive
NNc1nnc(Cc2ccncc2)c2ccccc12,outcome,[5],inactive
same,outcome,[6],inactive
same,outcome,THRB (gene 7068),inactive
same,outcome,[7],inactive
same,outcome,[8],inactive
COc1ccc(-c2cc(=S)ss2)cc1,outcome,[1],inactive
same,outcome,[3],inactive
CN(C)CC/C=C1\c2ccccc2COc2ccccc21,outcome,[5],inactive
same,outcome,[3],inactive
[K+],outcome,[9],inactive
same,outcome,[10],inactive
same,outcome,[11],inactive
COc1cnc(NS(=O)(=O)c2ccc(N)cc2)nc1,outcome,[3],inactive
COc1c[nH]ccc1=O,outcome,[12],inactive
same,outcome,[13],inactive
CCCCOC(=O)c1ccccc1O,outcome,[12],inactive
same,AC50,[14],53600 nM (active)
same,outcome,[13],inactive
O=C1CC(c2ccc(O)cc2)Oc2cc(O)cc(O)c21 (stereo unspecified),AC50,[12],742 nM (active)
same,outcome,[14],inactive
same,outcome,[13],inactive
S=c1[nH]c2cc(Cl)ccc2s1,AC50,[12],1540 nM (active)
same,outcome,[14],inactive
same,outcome,[13],inactive
